Results on 12 compounds are retold here after paper PMC11062922 (Nature Chemical Biology, 2023).

What all share (set-up): species or system human, MV4-11 + K-562 + COLO205 + SK-N-BE2 + OVCAR-8
One test concerns HSPE1. To be noted: read-out: apparent Kd; compound concentrations: 100 nM and 1000 nM (sheet 'Samples'), CATDS: 0.26304172030338102; n = 1.
The next test has as its system PGK1. To be noted: read-out: apparent Kd; compound concentrations: 100 nM and 1000 nM (sheet 'Samples'), CATDS: 0.76516694172770505; n = 1.
For the next test, the system named is PKM. Particulars: read-out: apparent Kd; compound concentrations: 100 nM and 1000 nM (sheet 'Samples'), CATDS: 0.19798813046119201; n = 1.
In another test the test system is RAN. Particulars: read-out: apparent Kd; compound concentrations: 100 nM and 1000 nM (sheet 'Samples'), CATDS: 0.17121500690258801; n = 1.
The subject of a further test is GSK3A. To be noted: read-out: apparent Kd, n = 1.
Another test deals with GSK3B. Particulars: read-out: apparent Kd, n = 1.
For another test, the system named is MERTK. To be noted: read-out: apparent Kd; compound concentrations:100 nM and 1000 nM (sheet 'Samples'); n = 1.
The next test deals with HSP90B1. Particulars: read-out: apparent Kd, n = 1.
A further test concerns PIK3CB. Particulars: read-out: apparent Kd, n = 1.
A further test concerns PIK3C3. To be noted: read-out: apparent Kd; compound concentrations: 100 nM and 1000 nM (sheet 'Samples'), CATDS: 0.26990158235455203; n = 1.
The next test concerns IARS. Particulars: read-out: apparent Kd, n = 1.
Another test has as its system MAPKAPK2. Particulars: read-out: apparent Kd; compound concentrations:100 nM and 1000 nM (sheet 'Samples'); n = 1.
The test system of a further test is MDN1. Particulars: read-out: apparent Kd; compound concentrations:100 nM and 1000 nM (sheet 'Samples'); n = 1.
The next test deals with MYLK3. Particulars: read-out: apparent Kd; compound concentrations:100 nM and 1000 nM (sheet 'Samples'); n = 1.
A further test has as its system NQO2. Particulars: read-out: apparent Kd; compound concentrations:100 nM and 1000 nM (sheet 'Samples'); n = 1.
A further test relates to SMC4. Particulars: read-out: apparent Kd; compound concentrations:100 nM and 1000 nM (sheet 'Samples'); n = 1.
Another test deals with PRKCD. To be noted: read-out: apparent Kd, n = 1.
Another test relates to PRKCA. Particulars: read-out: apparent Kd; compound concentrations:100 nM and 1000 nM (sheet 'Samples'); n = 1.
The subject of another test is PRKCB. To be noted: read-out: apparent Kd; compound concentrations: 100 nM and 1000 nM (sheet 'Samples'), CATDS: 0.217434450418582; n = 1.
In a further test the test system is RPS6KA6. Particulars: read-out: apparent Kd; compound concentrations:100 nM and 1000 nM (sheet 'Samples'); n = 1.
The next test concerns RPS6KB1. Particulars: read-out: apparent Kd; compound concentrations:100 nM and 1000 nM (sheet 'Samples'); n = 1.
The test system of another test is SLK. To be noted: read-out: apparent Kd; compound concentrations:100 nM and 1000 nM (sheet 'Samples'); n = 1.
The next test has as its system PIK3CA. Particulars: read-out: apparent Kd; compound concentrations: 100 nM and 1000 nM (sheet 'Samples'), CATDS: 0.37756355389393098; n = 1.
In the next test the test system is PIK3CD. To be noted: read-out: apparent Kd; compound concentrations: 100 nM and 1000 nM (sheet 'Samples'), CATDS: 0.43898083182903402; n = 1.
For a further test, the system named is PIM2. Particulars: read-out: apparent Kd; compound concentrations: 100 nM and 1000 nM (sheet 'Samples'), CATDS: 0.17072245355379401; n = 1.
Another test relates to ICK. To be noted: read-out: apparent Kd; compound concentrations: 100 nM and 1000 nM (sheet 'Samples'), CATDS: 0.173475626531951; n = 1.
The subject of another test is PRKCQ. Particulars: read-out: apparent Kd; compound concentrations: 100 nM and 1000 nM (sheet 'Samples'), CATDS: 0.15135413462946001; n = 1.
The mark [1] stands for this setting: compound concentrations:100 nM and 1000 nM (sheet 'Samples').

Read-outs that look alike come from different tables or passages of the source.

With `Cn1cc(C2=C(c3cn(C)c4ccccc34)C(=O)NC2=O)c2ccccc21` [RO0317208-000], the potency estimated from few doses with HSPE1 is 0.475 µM; with PGK1, 0.047 µM; in the test on PKM, 1.12 µM; with RAN, 1.97 µM.

As for `O=C(Nc1n[nH]c2nc(-c3cccs3)c(Br)cc12)C1CCCC1` [SB-743341], the potency estimated from few doses with GSK3A (setting [1]) is 0.529 µM; in the test on GSK3B (setting [1]) it was 1.07 µM; with MERTK it was 1.72 µM.

For the compound `COc1cccc(C2=C(c3cn(C)c4ccccc34)C(=O)NC2=O)c1` [RO0318649-000], the potency estimated from few doses in the test on GSK3A (setting [1]) was 0.802 µM; in the test on GSK3B (compound concentrations: 100 nM and 1000 nM (sheet 'Samples'), CATDS: 0.44424601969869798), 1.34 µM.

As for `[2H]C([2H])(c1cccc(C(F)(F)F)c1C)n1ccn2c(=O)cc(N3CCOCC3)nc12` [GSK2289044B], the potency estimated from few doses in the test with HSP90B1 (setting [1]) was 0.112 µM; in the test on PIK3CB (setting [1]) it was 0.016 µM.

With `O=c1cc(N2CCOCC2)nc2n(Cc3cccc(Cl)c3Cl)c3ccccc3n12` [GSK2299009A], the potency estimated from few doses was 1.04 µM in the test with HSP90B1 (compound concentrations: 100 nM and 1000 nM (sheet 'Samples'), CATDS: 0.28143783483282298); 1.17 µM in the test on PIK3C3; 0.251 µM with PIK3CB (compound concentrations: 100 nM and 1000 nM (sheet 'Samples'), CATDS: 0.57413084763850397).

For the compound `Cc1ccc(-c2nc(Nc3ccncc3)c3ccccc3n2)s1` [GSK189015A], the potency estimated from few doses in the test with IARS (compound concentrations: 100 nM and 1000 nM (sheet 'Samples'), CATDS: 1) was 1.44 µM.

Regarding `Cn1cc(C2=C(c3c4n(c5ccccc35)CCN(C(N)=S)C4)C(=O)NC2=O)c2ccccc21` [RO0319377-000], the potency estimated from few doses is 0.427 µM with GSK3A (setting [1]); 0.259 µM with GSK3B (compound concentrations: 100 nM and 1000 nM (sheet 'Samples'), CATDS: 0.32462654335000002); 1.83 µM in the test on MAPKAPK2; 1.47 µM in the test with MDN1; 1.64 µM with MYLK3; 1.55 µM in the test with NQO2. Moreover, in the test on SMC4, the potency estimated from few doses is 2.13 µM.

For the compound `O=C(Nc1n[nH]c2nc(-c3ccco3)ccc12)C1CC1` [SB-743899], the potency estimated from few doses in the test with GSK3A (compound concentrations: 100 nM and 1000 nM (sheet 'Samples'), CATDS: 0.54830406508791196) is 1.39 µM; in the test with PRKCD (compound concentrations: 100 nM and 1000 nM (sheet 'Samples'), CATDS: 0.45951776162212499), 1.99 µM.

Regarding `Cn1cc(C2=C(c3c4n(c5ccccc35)CCC(CN)CC4)C(=O)NC2=O)c2ccccc21` (stereo not drawn) [RO0319371-000], the potency estimated from few doses with GSK3A (setting [1]) is 0.608 µM; with GSK3B (setting [1]) it was 0.504 µM; in the test on PRKCA it was 0.0222 µM; with PRKCB, 0.0523 µM; in the test on PRKCD (setting [1]) it was 0.0316 µM; with RPS6KA6 it was 0.342 µM. Also, the potency estimated from few doses is 0.306 µM with RPS6KB1 and 2.12 µM in the test with SLK.

As for `COc1ccc(Nc2nccc(N3CCC(NC(=O)c4cc5ccccc5s4)C3)n2)cc1` (stereo not drawn) [GSK1379738A], the potency estimated from few doses is 1.35 µM with HSP90B1 (compound concentrations: 100 nM and 1000 nM (sheet 'Samples'), CATDS: 0.19171870490815801); 0.248 µM with PIK3CA; 0.19 µM in the test with PIK3CD; 2.15 µM with PIM2.

For the compound `CN1CCN(Cc2ccc(-c3cc4ncnc(Nc5ccc(OCc6cccc(F)c6)c(Cl)c5)c4s3)o2)CC1` [GW784684X], the potency estimated from few doses in the test on IARS (setting [1]) was 1.61 µM.

In the case of `Cn1cc(C2=C(c3cn(CCO)c4ccccc34)C(=O)NC2=O)c2ccccc21` [RO0318036-000], the potency estimated from few doses was 0.263 µM in the test with GSK3A (compound concentrations: 100 nM and 1000 nM (sheet 'Samples'), CATDS: 0.34431860248680501); 0.252 µM in the test on GSK3B (compound concentrations: 100 nM and 1000 nM (sheet 'Samples'), CATDS: 0.35306232464093901); 1.12 µM in the test on ICK; 1.97 µM with PRKCD (compound concentrations: 100 nM and 1000 nM (sheet 'Samples'), CATDS: 0.14509929843566999); 1.7 µM in the test on PRKCQ.
